From PubChem BioAssay (NCI)
The panel holds about 83,000 compounds, 20% with a hit somewhere; the sample as a whole holds those more often.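 Testing used 96-well plates and a 48-hour single-concentration exposure. Example: -40 means 40% of the starting cells died.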 A number with no mark means an inactive call. Active and inactive are the calls of the source. How the source made its calls: active means growth percent below 10; inactive means the rest.

Assays:
Test in all cases: NCI-60 one-dose screen, 48 h (100 = growth as untreated, 0 = no growth, -100 = all killed)
Conditions in all cases: 10 µM unless noted
SK-MEL-2 melanoma = system: SK-MEL-2 melanoma
EKVX NSCLC = system: EKVX NSCLC
SN12C renal = system: SN12C renal
UO-31 renal = system: UO-31 renal
TK-10 renal = system: TK-10 renal
ACHN renal = system: ACHN renal
A498 renal = system: A498 renal
CCRF-CEM leukemia = system: CCRF-CEM leukemia
MOLT-4 leukemia = system: MOLT-4 leukemia

SMILES | growth (SK-MEL-2 melanoma) | growth (EKVX NSCLC) | growth (SN12C renal) | growth (UO-31 renal) | growth (TK-10 renal) | growth (ACHN renal) | growth (A498 renal) | growth (CCRF-CEM leukemia) | growth (MOLT-4 leukemia)
O=C(N/N=C1\SCC(=O)N1c1ccccc1)c1cc(-c2cc3ccccc3o2)nn1-c1ccccc1 | 103% | 96.7% | 122% | 118% | 112% | 91% | 103% | -84.9% (active) | 87%
Cc1cn(C2CC(N=[N+]=[N-])C(COP(=O)(O)OP(=O)(O)OP(=O)(O)O)O2)c(=O)[nH]c1=O (stereo unspecified) | 107% | 116% | 124% | 98.5% | 113% | 124% | 131% | -98% (active) | 16.8%
CC(C)Cn1cnc2c3ccccc3nc(NCn3nc(-c4cc(Cl)cc(Cl)c4Cl)oc3=S)c21 | 90.8% | 89.1% | 98.5% | 64.8% | 108% | 97.6% | 89.5% | 6.87% (active) | 20.4%
Cc1ccccc1C[P+](c1ccccc1)(c1ccccc1)c1ccccc1 | 2.07% (active) | 29.5% | 40.5% | 76.6% | 36.1% | 71% | 89.5% | 24.9% | 35.7%
C=C1C(=O)O[C@H]2[C@H]1CC/C(COC(=O)c1ccc(Cl)nc1)=C\CC[C@@]1(C)O[C@@H]21 | 40.4% | 10.2% | 12.9% | -39% (active) | -8.78% (active) | -20.6% (active) | 87.2% | -32.1% (active) | -28.6% (active)
CCOC(=O)C1CSC(C)(C(=O)OCC)N1 (stereo unspecified) | 99.4% | 94.7% | 104% | 95.6% | 91.9% | 110% | 118% | 103% | 92.8%
NN=C(c1ccc(Cl)cc1)c1ccc(Cl)cc1 | 121% | 108% | 105% | 81.8% | 110% | 101% | 96% | 89.3% | 97.8%
C=C(C)[C@@H]1C/C=C(\COC(=O)[C@H](OC(C)=O)C(NC(=O)c2ccccc2)c2ccccc2)CC[C@H]2O[C@]2(C)CC/C=C(\C)CC1 (stereo partly specified) | 76.2% [5 µM] | 64.5% [5 µM] | 82.1% [5 µM] | 51.9% [5 µM] | 85.8% [5 µM] | 86.8% [5 µM] | 84.9% [5 µM] | -89.5% [5 µM] (active) | 17.6% [5 µM]
COC(=O)c1oc2c(C(=O)/C=C/c3ccc(OC)cc3)c(OCCN3CCOCC3)ccc2c1C | -30.6% (active) | 9.46% (active) | 17.5% | -66.4% (active) | 25.4% | -34.5% (active) | -47.7% (active) | -38.4% (active) | -20.5% (active)
CN1CCN(Cn2nc(-c3cc(F)c(Cl)cc3Cl)n(/N=C/c3ccc(N(C)C)cc3)c2=S)CC1 | 90.2% | 87.1% | 102% | 55.5% | 90.2% | 92.7% | 78.8% | 83.5% | 99.1%
C=C1C(=O)O[C@H]2[C@H]1CC/C(COC(=O)c1ccccc1)=C\CC[C@@]1(C)O[C@@H]21 | 15% | 11.5% | -22.4% (active) | -95.7% (active) | -0.228% (active) | -83.7% (active) | 99.4% | -26% (active) | -22.2% (active)
O=[N+]([O-])c1cccc2cc(S(=O)(=O)O)ccc12 | 101% | 96.2% | 98% | 92.2% | 94% | 112% | 115% | 94.6% | 85.5%
COc1cc(NC(C)CCCN2C(=O)c3ccccc3C2=O)c2ncccc2c1OC (stereo unspecified) | 94.8% | 69% | 109% | 59.4% | 93.6% | 97.9% | 104% | -26.9% (active) | -67.5% (active)
Cc1cn(C2CC(F)C(CO)O2)c(=O)[nH]c1=O (stereo unspecified) | 115% | 89.1% | 94.8% | 77.6% | 91.9% | 83.7% | 112% | 80.7% | 57%
CSc1nc(N)nc2c1ncn2C | 92.3% | 94.2% | 97.6% | 94.6% | 93.5% | 106% | 119% | 98.3% | 87.6%
C=C1C(=O)O[C@H]2[C@H]1CC/C(COC(=O)c1cc(OC)c(OC)c(OC)c1)=C\CC[C@@]1(C)O[C@@H]21 | -39.4% (active) | -70.6% (active) | -5.94% (active) | -99% (active) | -64.4% (active) | -87.7% (active) | 59.8% | -22% (active) | -14.8% (active)
Nn1c(SCC(=O)Nc2cc(Cl)c(Cl)cc2Cl)nnc1-c1cc(F)c(Cl)cc1Cl | 87.3% | 66.5% | 151% | 65.2% | 123% | 210% | 115% | 125% | 84.8%
CC1=C[S+](c2ccccc2)c2cccc3cc4ccccc4c1c23 (stereo unspecified) | -65.2% (active) | -1.91% (active) | -60.2% (active) | -39.5% (active) | 2.15% (active) | 15.3% | 27.5% | 4.35% (active) | -23.5% (active)
O=C(Nc1cccc([N+](=O)[O-])c1)c1ccc2ccccc2c1O | 44.1% | 51.9% | 50.5% | 49.8% | 91.5% | 77.6% | 41.9% | 39.2% | 66.7%
COc1ccccc1S(=O)(=O)Nc1ccc2c3c(cc(-c4cnn(C)c4)nc13)C(=O)N2C | 46.9% | 40.2% | 52.2% | 23.7% | 13% | 37.5% | 26.8% | 55.5% | 44.7%
CCC1CN2C(=N1)c1ccccc1-c1cc(Cl)ccc12 (stereo unspecified) | -14.9% (active) | 22.9% | 18.5% | -43% (active) | 34.7% | 2.38% (active) | 56.9% | 13.4% | -24.8% (active)
CN1C(=O)C2(SCC(C(=O)NCC(=O)OC(C)(C)C)N2C(=O)C2CCCCC2)c2ccccc21 (stereo unspecified) | 86.9% | 96.6% | 99.2% | 84% | 103% | 99.8% | 83.5% | 96.3% | 92.6%
COc1cc(-c2nc3ccccc3s2)ccc1OCc1nc2n(n1)S(=O)(=O)c1ccccc1N2C | 85.9% | 53.6% | 107% | 72.8% | 87.8% | 94.3% | 89.9% | 4.89% (active) | 89.1%
COc1ccccc1S(=O)(=O)Nc1ccc2c3c(cc(-c4ccoc4)nc13)C(=O)N2C | 74.8% | 66.4% | 82.3% | 39.9% | 37.5% | 70.6% | 71.7% | 76.5% | 75.8%
CC(=O)c1cc2c(N)c(C(=O)Nc3cccc(Cl)c3)sc2nc1C | 39% | 76.5% | 92.6% | 78.7% | 90.4% | 93% | 37.4% | 92.8% | 73.4%
CN(C)c1ncc(C#Cc2c(F)cccc2F)c2ccccc12 | 81.5% | 74.8% | 78.8% | 54.8% | 112% | 96.3% | 100% | 96.3% | 80.8%
CCNc1cc(S(=O)(=O)O)ccc1C | 100% | 101% | 99.8% | 101% | 101% | 113% | 102% | 89.7% | 92.3%
COc1ccc(/C=C2\CS(=O)(=O)C/C(=C\c3ccc(OC)cc3)C2=O)cc1 | -7.45% (active) | 11.4% | -52.1% (active) | -100% (active) | 2.72% (active) | -51% (active) | 36% | -0.95% (active) | -16.1% (active)
CNC(=O)NN | 119% | 91.5% | 110% | 71.7% | 111% | 88.9% | 93.2% | 65.8% | 105%
